# Bioassay records as filed in PubChem BioAssay.
# DRD3 agonist: D3 dopamine receptor (human) agonism; P35462; D3R DiscoveRx beta-arrestin cells, luminescence, 90 min; max activation, %; actives 0.58% (n = 410,000); AID 652048; in the data active = max activation above about 30%; also: 0% is about no effect
# Target sequence (P35462 whole entry, looked up): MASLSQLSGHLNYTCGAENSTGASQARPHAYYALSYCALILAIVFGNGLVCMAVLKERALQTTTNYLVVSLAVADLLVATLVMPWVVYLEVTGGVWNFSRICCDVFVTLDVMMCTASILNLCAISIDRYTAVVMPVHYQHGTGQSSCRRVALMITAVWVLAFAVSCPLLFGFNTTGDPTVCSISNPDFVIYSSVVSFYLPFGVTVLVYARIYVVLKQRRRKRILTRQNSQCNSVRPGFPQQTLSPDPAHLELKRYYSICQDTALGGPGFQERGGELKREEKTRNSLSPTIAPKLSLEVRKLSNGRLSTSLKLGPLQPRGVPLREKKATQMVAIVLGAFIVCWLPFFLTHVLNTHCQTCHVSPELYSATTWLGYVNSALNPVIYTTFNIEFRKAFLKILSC
#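 Cells at 1500/well, incubated overnight, then treated with pinned compounds (dopamine as control) for 90 min at 37 degrees C. DiscoveRx reagent added for 30 - 60 minutes at room temperature; luminescence read.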
# MCF10A rerep: induces DNA re-replication in MCF 10a normal breast cells | MCF 10A DNA re-replication, Hoechst nuclear intensity, 48 h | AID 624296 | Potency, µM (titrated, usually from 46.1 µM), without a hit: top-dose activity, positive = re-replication, hits mostly activators | actives 2.9% (n = 350,000); also: potency is read from the fitted curve at half-maximal effect; % of control where 0% means no effect; nearly all actives have a fitted effect of over 50% in size
# D3 antag: antagonists of human D3 dopamine receptor. D3R cells, DiscoveRx beta-arrestin luminescence, antagonist mode; active compounds read low. max response, negative = inhibition, %. P35462. actives 2.5% (n = 360,000); in the data active = max response below about -50%; inconclusive = no clear call, values can overlap the other calls; also: % is scaled to controls: 0 for no effect and ±100 for the full control effect
#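 Cells expressing the human receptor were seeded at 1500 cells/well, incubated overnight at 37 degrees C in 5% CO2, then exposed to library compounds with dopamine controls for 90 minutes at 37 degrees C before luminescent detection.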
# KB-3-1 tox: KB-3-1 parental cell cytotoxicity; AID 1347075; actives 1.4% (n = 400,000); KB-3-1 viability, CellTiter-Glo ATP luminescence, 72 h; Potency, µM (doses to about 46.1 µM), usual class: cytotoxic; also: potency is read from the fitted curve at half-maximal effect; % is scaled to controls: 0 for no effect and ±100 for the full control effect; nearly all actives have a fitted effect of over 60% in size
#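 Cells are dispensed, compounds pinned in, plates held at 37 °C for 72 h, then CellTiter-Glo is added and luminescence read after 10 minutes. Cell line: parental KB-3-1 in phenol-red-free DMEM, 10% FBS.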
# KB-V1 cytotox: kills drug-selected multidrug resistant KB-V1 cells | KB-V1 MDR cells viability, CellTiter-Glo, 72 h | Potency, µM (top dose mostly 46.1 µM), hits mostly cytotoxic | actives 3.4% (n = 400,000) | AID 1347076; also: potency is read from the fitted curve at half-maximal effect; % is scaled to controls: 0 for no effect and ±100 for the full control effect; nearly all actives have a fitted effect of over 60% in size
#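 Cytotoxicity toward P-gp-expressing KB-V1 cells was determined as loss of CellTiter-Glo luminescence after 72 h at 37 degrees C. Compounds were tested in quantitative HTS format across a concentration range, with curves fitted to normalized data.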
# SW480 rerep: inducers of DNA re-replication in SW480 colon cancer cells | SW480 DNA re-replication, Hoechst DNA content imaging, 48 h | Potency, µM (highest dose often 46.1 µM), for inactives: at the highest dose re-replication activation, actives largely listed as activators | actives 1.8% (n = 340,000); also: potency is read from the fitted curve at half-maximal effect; % of control where 0% means no effect; nearly all actives have a fitted effect of over 55% in size
#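 Per well, 250 cells were exposed to pinned compound for 48 hr. Nuclear DNA was visualised with Hoechst (40 min, 37 C) and total object intensity recorded by fluorescence scanning.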
# Numbers without * were called inactive; i = inactive; ? = inconclusive; nt = not tested or not shown; [ ] = another dose, or the depositor's remark. Compounds with a hit are over-represented: about 8.9% of the library has one in this group of screens. Unless noted, calls follow the shape of the dose curve; as a rule, active = well fitted curve in the direction sought with a large enough effect; inconclusive = small, poorly fitted or top-dose-only effect, or another doubt; inactive = no such curve, though single readings can be large; an effect the other way counts as inactive or inconclusive.
SMILES,DRD3 agonist,MCF10A rerep,D3 antag,KB-3-1 tox,KB-V1 cytotox,SW480 rerep
CC(=NNC(=S)Nc1cccc(C)c1)c1ccccn1,-4.6,?,-20.0,?,i,?
COCc1cc(=O)n2[nH]c(C)c(-c3ccc(Cl)cc3)c2n1,1.9,nt,-60.5*,?,?,nt
Cn1nc(-c2ccccc2)c(C(O)c2ccc(Cl)cc2)c1Cl (centres undefined),0.6,428.0%[0.0737 µM],22.2,i,i,-2.3%
Cc1ccc(CNC(=O)C2CCN(S(=O)(=O)c3c(C)noc3/C=C/c3ccccc3F)CC2)o1,0.4,nt,nt,nt,nt,nt
COc1cc(OC)nc(Nc2nc(C(N)COCc3ccccc3)cs2)n1 (centres undefined),-6.0,nt,-74.0*,i,i,nt
COC(=O)C1=NN(c2ccccc2)C2(S1)SC(C(C)=O)=C(C)N2c1ccccc1 (centres undefined),-3.3,3.9%,-18.4,i,i,-22.7%
Cc1ccc(C)c(-n2c3nc(=O)n(C)c(=O)c-3cc3ccccc32)c1,-14.1,14.6µM*,-26.7,i,i,0.5%
CCC1CCCCN1S(=O)(=O)c1ccc(NC(=O)c2nc(SC)ncc2Cl)cc1 (centres undefined),-0.8,nt,nt,i,i,nt
O=S(Cc1ccc(Br)cc1)Cc1nnc(SCc2c(Cl)cccc2Cl)n1-c1ccccc1 (centres undefined),4.6,?,2.1,i,0.82µM*,-2.6%
Cc1ccc(C(=O)C=Cc2cccc(C)c2)cc1,19.3,18.4µM*,-29.3,i,i,?
COc1cc(-c2nc3ccccn3c2/N=C/c2cc(OC)c(OC)c(OC)c2)ccc1O,4.9,3.3%,28.8,i,i,-5.1%
Cn1cc(C(c2ccccc2)c2ccc(Cl)s2)c2ccccc21 (centres undefined),-20.4,nt,nt,i,i,nt
CCOc1ccc(NC(=O)CN(C)C(=O)c2cc(-c3ccc(OC)cc3)nc3ccccc23)cc1OCC,13.5,16.4µM*,40.4,i,?,2.8%
O=C(NCCC1=CCCCC1)c1ccc(=O)oc1,-4.6,-182.9%[0.0737 µM],-26.2,i,i,1.0%
C/C(=N\NC(=O)c1c(Cl)cnn1C)c1cccc(NC(=O)COc2ccccc2)c1,-1.4,16.4µM*,12.7,i,i,4.3%
CCOC(=O)c1c(C)oc2c(F)c(F)c(F)c(F)c2c1=O,-0.4,6.51µM*,25.7,?,?,?
CC1(C(=O)NS(=O)(=O)c2ccc(F)cc2F)CCN1C(=O)c1cccc(F)c1 (centres undefined),-6.2,nt,-4.8,i,i,nt
Cc1ccc(/C=C2/Sc3ccc(C(=O)NCCN4CCOCC4)cc3NC2=O)cc1,-1.4,20.6µM*,-5.1,i,i,5.0%
CCNc1nc(N)c(C(=O)C23CC4CC(CC(C4)C2)C3)s1,-8.1,-0.4%,-5.7,i,i,21.4%
CSc1ccc(S(=O)(=O)Nc2c(C)cccc2C)cc1,-9.2,-2.5%,-166.5*,i,i,-2.2%
COc1ccc(OCC(=O)NC(=S)Nc2ccc(S(=O)(=O)Nc3cc(OC)nc(OC)n3)cc2)cc1,-5.4,1.5%,-2.1,i,i,12.2%
COc1ccc(CNC(=O)c2sc3nc[nH]c(=O)c3c2C)cc1,3.6,nt,nt,i,i,nt
CC(C)C(=O)c1cn(CC(=O)N2CCCc3ccccc32)c2ccccc12,3.1,18.5%,-18.6,i,5.17µM*,3.6%
CCC(CC)C(=O)Nc1cccc(/C(C)=N\NC(=O)c2ccc(C)s2)c1,0.7,25.7%,0.1,i,i,-2.3%
Cc1cc(NC(=O)N2CCC(CN3CCCCCC3)CC2)ccc1Br,-3.8,nt,nt,nt,nt,nt
SMILES,DRD3 agonist,MCF10A rerep,D3 antag,KB-3-1 tox,KB-V1 cytotox,SW480 rerep
CCCN(CC(=O)Nc1ccccc1C)C(=O)CCCNC(=O)c1ccc(Cl)cc1,0.5,0.0%,-13.3,i,?,-5.2%
Nc1nc(SCC(=O)N2CCN(c3ccc(F)cc3)CC2)n[nH]1,4.1,-2.5%,-11.9,i,i,-2.4%
CCCCC1C(=O)CC[C@H]2[C@@H]1CC(=O)[C@@H]2C/C=C\CCCC(=O)O (some centres undefined),4.1,64.1%,-9.0,i,i,1.84µM*
CC(NC(c1ccccc1)c1ccccc1)C(=O)N1CCCc2ccccc21 (centres undefined),-5.7,?,-10.1,18.4µM*,13µM*,-2.3%
O=C1NC(=S)S/C1=C\C=C\c1ccc([N+](=O)[O-])o1,-1.9,30.0%,?,?,4.11µM*,?
Cn1c(=O)n(CC(=O)OCc2ccccc2)c(=O)c2c1nc1n2CCCN1C1CCCCC1,-3.4,9.2µM*,23.4,i,?,4.3%
COc1cccc2cc(-c3cc(=O)oc4cc(C)c(OCC(C)=O)cc34)oc12,5.3,19.8%,4.3,?,i,6.51µM*
O=C(C[N+]12CCCc3cccc(c31)CCC2)c1ccccc1,nt,nt,nt,?,i,nt
FC(F)Oc1ccc(NC(=S)NC23CC4CC(CC(C4)C2)C3)cc1,-7.1,6.9%,-16.9,23.1µM*,16.4µM*,26.9%
COC(=O)c1cc2oc3ccccc3c2n1CC(=O)Nc1ccc(C)cc1C,-25.3,nt,nt,i,?,nt
COc1cccc(OCCN2CCN(c3ncnc4c3cnn4-c3ccccc3)CC2)c1,47.7*,18.4µM*,9.7,i,5.17µM*,21.0%
CN(Cc1ccccc1)C(=O)CSc1nnc(-c2ccco2)n1-c1ccccc1,4.5,1.7%,4.0,i,3.66µM*,-5.4%
Cc1ccc(NS(=O)(=O)c2ccc(C(=O)NC3CCN(Cc4ccccc4)CC3)cc2)cc1,-4.3,7.6%,-68.4*,nt,nt,18.4µM*
Cn1c(=O)n(Cc2ccc(Cl)cc2)c(=O)c2c1nc1n2CCN1Cc1ccco1,4.0,6.5%,44.5,?,11.6µM*,-0.9%
COC(=O)Nc1nc2ccc(-c3n[nH]c(=O)c4ccccc34)cc2[nH]1,3.4,8.8%,1.2,14.6µM*,i,-258.7%
